The values below come from PubChem BioAssay (NCI).

Experiment [1] in a line: NCI Yeast Anticancer Drug Screen. Data for the rad50 strain (AID 155).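 Further: 0% = growth of vehicle-only cultures of the same strain.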 Particulars: S. cerevisiae rad50 strain growth inhibition; at 50.0 µM; active compounds read high. The essentials: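 Readout: growth inhibition relative to vehicle-treated cultures. Compound exposure was carried out in a genetically defined yeast strain deficient in DNA damage repair.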
Experiment [2] is described as follows: NCI Yeast Anticancer Drug Screen. Data for the mec2-1 strain (AID 157). The settings on record: S. cerevisiae mec2-1 strain, at 50.0 µM, active compounds read high. The method in brief: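 Test agents were screened against the mec2-1 yeast strain, with defined DNA repair or cell cycle alteration. Growth was scored as inhibition against vehicle-only controls.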
The nature of experiment [3]: NCI Yeast Anticancer Drug Screen. Data for the sgs1 mgt1 strain (AID 161).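 Further: 0% = growth of cultures given vehicle only.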 The settings on record: S. cerevisiae sgs1 mgt1 strain, at 50.0 µM, active compounds read high. The essentials:
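Genetically altered yeast, compound exposure, growth inhibition relative to vehicle.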

Experiment [4] in a line: NCI Yeast Anticancer Drug Screen. Data for the cln2 rad14 strain (AID 165).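 Further: 0% = growth equal to vehicle treated cultures.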 The settings on record: S. cerevisiae cln2 rad14 strain, at 50.0 µM, active compounds read high. The essentials: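 Growth of compound-exposed yeast (cln2 rad14 genotype) measured and expressed as inhibition relative to vehicle.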
Experiment [5] in a line: NCI Yeast Anticancer Drug Screen. Data for the bub3 strain (AID 167). Particulars: S. cerevisiae bub3 mutant strain, at 50.0 µM, active compounds read high. The method in brief:
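Readout: yeast growth inhibition, expressed relative to vehicle-only wells. The test organism is a mutant strain from a panel with lesions in DNA repair or checkpoint genes.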

Experiment [6] in a line: NCI Yeast Anticancer Drug Screen. Data for the mlh1 rad18 strain (AID 175). Particulars: S. cerevisiae mlh1 rad18 strain growth inhibition; at 50.0 µM; active compounds read high. The method in brief:
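In this whole-cell yeast screen, a strain with altered DNA damage repair is challenged with compound, and its growth is measured against matched vehicle-treated controls.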

This is part of a sample that, as a whole, favours compounds with a hit. Of some 79,000 tested, about 15% had one in any assay. A number with no mark means an inactive call. The source made the active and inactive calls. No stated cut-off is given here; in the data, active means growth inhibition above about 70%; inactive means the rest.

Consider `COc1cc(CCN(C)C)c([N+](=O)[O-])cc1OC`, for which the growth inhibition in experiment [1] was 7.9%; in experiment [2] it was 21.6%; in experiment [3] it was 19.3%; in experiment [4], 17%; in experiment [5] it was 0.2%; in experiment [6], 34.7%.
For the molecule `S=C=NCc1ccccc1`, the growth inhibition in experiment [1] is -1.55%; in experiment [2] it was 2.65%; in experiment [3], 20.4%; in experiment [4], -12.9%; in experiment [5], 0.85%.
With `CC1(C)CC(=O)CC(C)(C)C1`, the growth inhibition was -25.6% in experiment [1]; -12.2% in experiment [2]; -1.65% in experiment [3]; 4.35% in experiment [4]; -13.2% in experiment [5]; -11.2% in experiment [6].
With `C[N+](C)(C)NP(=O)(N[N+](C)(C)C)Oc1ccccc1`, the growth inhibition in experiment [1] was 28.4%; in experiment [2], 15.2%; in experiment [3], -10.7%; in experiment [4] it was 20.8%; in experiment [5], 1.05%; in experiment [6], 28.1%.
Turning to `O=C([O-])CC(=O)[O-].[NH-][C@@H]1CCCC[C@H]1[NH-].[Pt+4]`, the growth inhibition is -14.2% in experiment [1]; -15.5% in experiment [2]; -24.5% in experiment [3]; -25.1% in experiment [4]; -24.5% in experiment [5].
Turning to `O=C(O)CN1C(=O)CN=C(c2ccccn2)c2cc(Cl)ccc21`, the growth inhibition was -5.45% in experiment [1]; -8.6% in experiment [2]; -23.8% in experiment [3]; -50.6% in experiment [4]; -15.3% in experiment [5]; -17% in experiment [6].
Take `O=S1(N2CC2)=NP(N2CC2)(N2CC2)=NP(N2CC2)(N2CC2)=N1` (centres undefined): the growth inhibition in experiment [1] was -20.9%; in experiment [2], -22.5%; in experiment [3], -16.8%; in experiment [4], 11.2%; in experiment [5], -33%; in experiment [6], -67.1%.
As to `Br[CH](Br)[Hg][c]1ccccc1`, the growth inhibition was 99.2% (active) in experiment [1]; 99.5% (active) in experiment [2]; 94.3% (active) in experiment [3]; 99.2% (active) in experiment [4]; 99.2% (active) in experiment [5]; 99.2% (active) in experiment [6].
For the molecule `CC[C@]12C=CCN3CC[C@@]4(c5ccc(OC)cc5N(C)[C@H]4[C@@](O)(C(=O)OC)[C@@H]1OC(C)=O)[C@@H]32`, the growth inhibition was 30.7% in experiment [1]; -6.5% in experiment [2]; 18.3% in experiment [3]; 19.8% in experiment [4]; 20.9% in experiment [5]; 8.35% in experiment [6].
As for `CCCC[As](CCCC)SC1OC(COC(C)=O)C(OC(C)=O)C(OC(C)=O)C1OC(C)=O` (centres undefined), the growth inhibition in experiment [1] was 98.6% (active); in experiment [2] it was 98.7% (active); in experiment [3], 98.8% (active); in experiment [4], 96.9% (active); in experiment [5] it was 98.5% (active); in experiment [6], 98.1% (active).
On to `CCCC[As](=O)(O)C(C)C`, for which the growth inhibition in experiment [1] was 5%; in experiment [2], 9.25%; in experiment [3], 2.5%; in experiment [4] it was 16%; in experiment [5], 6.95%.
Turning to `CCOC(=O)C(CC(C)C)NC(=O)C(N)Cc1ccc(N(CCCl)CCCl)cc1` (centres undefined), the growth inhibition in experiment [1] is -2.4%; in experiment [2], -8.9%; in experiment [3], -27.1%; in experiment [4] it was -17.6%; in experiment [5], -30.1%.
Take `CC12OCCN1CCO2`: the growth inhibition in experiment [1] is 10.9%; in experiment [2] it was -3.25%; in experiment [3], 11.8%; in experiment [4], 5.45%; in experiment [5], 12.8%.
For `CC1N=NNN1C` (centres undefined), the growth inhibition is -1.8% in experiment [1]; -9.7% in experiment [2]; -2.3% in experiment [3]; -5.9% in experiment [4]; 8.75% in experiment [5].
Consider `ICCCI`, for which the growth inhibition was 0.6% in experiment [1]; -29.8% in experiment [2]; 16.1% in experiment [3]; 3.8% in experiment [4]; 19% in experiment [5]; 3.2% in experiment [6].
